Experimental data published in PubChem BioAssay AID1159580 (chemical genetic matrix, 2015).
Among all 5,500 compounds or so, about 2,000 (36%) were called active. About 18% were inconclusive and are not listed. Rule as the data show it: active = normalized growth mostly below about 0.91 (no sharp cut-off); inconclusive = no clear call, values can overlap the other calls; inactive = mostly above about 0.92. This is one part of the list.

Assay: chemical genetic growth profiling, strain panel (AID 1159580);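 also: tested at 20 µM; growth read once vehicle control cultures reached saturation at 30 °C; 1 = growth at the plate median or of vehicle wells; lower values mean less growth of the strain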
Conditions: growth OD

Measured: normalized growth

O=C1CC(c2ccccc2)Oc2ccccc21 (configuration not stated)
inactive: S. cerevisiae deletion strains, locus YBR021W, strain FUR4, hits give low values 0.97 | S. cerevisiae deletion strains, locus YBR229C, strain ROT2, hits give low values 0.985 | S. cerevisiae deletion strains, locus YCL029C, strain bik1, hits give low values 0.971 | S. cerevisiae deletion strains, locus YDL035C, strain GPR1, hits give low values 1.02 | S. cerevisiae deletion strains, locus YDL074C, strain BRE1, hits give low values 0.989 | S. cerevisiae deletion strains, locus YDL101C, strain DUN1, hits give low values 0.996 | S. cerevisiae deletion strains, locus YDL185W, strain tfp1, hits give low values 0.958 | S. cerevisiae deletion strains, locus YDL192W, strain arf1, hits give low values 0.957 | S. cerevisiae deletion strains, locus YDR101C, strain arx1, hits give low values 0.958 | S. cerevisiae deletion strains, locus YDR162C, strain NBP2, hits give low values 1.02 | S. cerevisiae deletion strains, locus YDR318W, strain mcm21, hits give low values 0.954 | S. cerevisiae deletion strains, locus YDR388W, hits give low values 0.96 | S. cerevisiae deletion strains, locus YDR502C, strain sam2, hits give low values 0.96 | S. cerevisiae deletion strains, locus YEL061C, strain CIN8, hits give low values 0.976 | S. cerevisiae deletion strains, locus YER110C, hits give low values 0.963 | S. cerevisiae deletion strains, locus YER155C, strain BEM2, hits give low values 0.982 | S. cerevisiae deletion strains, locus YER167W, strain BCK2, hits give low values 0.989 | S. cerevisiae deletion strains, locus YGL078C, strain dbp3, hits give low values 0.96 | S. cerevisiae deletion strains, locus YGL086W, strain mad1, hits give low values 0.974 | S. cerevisiae deletion strains, locus YGL248W, strain PDE1, hits give low values 0.993 | S. cerevisiae deletion strains, locus YGR135W, strain pre9, hits give low values 0.969 | S. cerevisiae deletion strains, locus YGR229C, strain SMI1, hits give low values 0.985 | S. cerevisiae deletion strains, locus YGR252W, strain gcn5, hits give low values 1.03 | S. cerevisiae deletion strains, locus YHR030C, strain SLT2, hits give low values 0.982 | S. cerevisiae deletion strains, locus YHR079C, strain IRE1 (second series), hits give low values 0.967 | S. cerevisiae deletion strains, locus YHR094C, strain hxt1, hits give low values 0.972 | S. cerevisiae deletion strains, locus YHR129C, strain ARP1, hits give low values 0.983 | S. cerevisiae deletion strains, locus YHR200W, strain rpn10, hits give low values 0.961 | S. cerevisiae deletion strains, locus YIL066C, strain RNR3, hits give low values 1 | S. cerevisiae deletion strains, locus YIL073C, strain SPO22, hits give low values 1.05 | S. cerevisiae deletion strains, locus YIL125W, strain kgd1, hits give low values 0.956 | S. cerevisiae deletion strains, locus YIR030C, strain dcg1, hits give low values 0.977 | S. cerevisiae deletion strains, locus YJL095W, strain BCK1, hits give low values 0.932 | S. cerevisiae deletion strains, locus YJL134W, strain LCB3, hits give low values 0.983 | S. cerevisiae deletion strains, locus YJL168C, strain set2, hits give low values 0.958 | S. cerevisiae deletion strains, locus YJL187C, strain SWE1 (second series), hits give low values 1.02 | S. cerevisiae deletion strains, locus YJR043C, strain POL32, hits give low values 0.958 | S. cerevisiae deletion strains, locus YKL009W, strain mrt4, hits give low values 1.02 | S. cerevisiae deletion strains, locus YKL068W, hits give low values 0.966 | S. cerevisiae deletion strains, locus YKL085W, strain MDH1 (second series), hits give low values 0.972 | S. cerevisiae deletion strains, locus YKL085W, strain MDH1, hits give low values 0.972 | S. cerevisiae deletion strains, locus YKR001C, strain vps1, hits give low values 0.927 | S. cerevisiae deletion strains, locus YLR039C, strain RIC1, hits give low values 0.956 | S. cerevisiae deletion strains, locus YLR058C, strain SHM2, hits give low values 0.992 | S. cerevisiae deletion strains, locus YLR102C, strain apc9, hits give low values 0.961 | S. cerevisiae deletion strains, locus YLR262C, strain YPT6, hits give low values 0.971 | S. cerevisiae deletion strains, locus YLR268W, strain sec22, hits give low values 0.962 | S. cerevisiae deletion strains, locus YLR330W, strain CHS5, hits give low values 0.988 | S. cerevisiae deletion strains, locus YLR342W, strain FKS1 (second series), hits give low values 0.944 | S. cerevisiae deletion strains, locus YLR371W, strain rom2, hits give low values 0.961 | S. cerevisiae deletion strains, locus YLR418C, strain cdc73, hits give low values 0.894 | S. cerevisiae deletion strains, locus YML016C, strain PPZ1, hits give low values 0.974 | S. cerevisiae deletion strains, locus YML032C, strain rad52, hits give low values 0.949 | S. cerevisiae deletion strains, locus YML124C, strain tub3, hits give low values 0.95 | S. cerevisiae deletion strains, locus YMR078C, strain ctf18, hits give low values 0.955 | S. cerevisiae deletion strains, locus YMR223W, strain ubp8, hits give low values 0.961 | S. cerevisiae deletion strains, locus YMR307W, strain GAS1, hits give low values 1.01 | S. cerevisiae deletion strains, locus YNL067W, strain RPL9B, hits give low values 1.03 | S. cerevisiae deletion strains, locus YNL153C, strain GIM3, hits give low values 1.01 | S. cerevisiae deletion strains, locus YNL233W, strain BNI4, hits give low values 0.967 | S. cerevisiae deletion strains, locus YNL250W, strain rad50, hits give low values 0.966 | S. cerevisiae deletion strains, locus YNL271C, strain bni1, hits give low values 0.947 | S. cerevisiae deletion strains, locus YNL298W, strain CLA4, hits give low values 0.971 | S. cerevisiae deletion strains, locus YNL307C, strain MCK1, hits give low values 0.943 | S. cerevisiae deletion strains, locus YNR052C, strain pop2, hits give low values 0.971 | S. cerevisiae deletion strains, locus YOL006C, strain TOP1, hits give low values 0.932 | S. cerevisiae deletion strains, locus YOL012C, strain htz1 1 | S. cerevisiae deletion strains, locus YOL147C, strain pex11, hits give low values 0.942 | S. cerevisiae deletion strains, locus YOR061W, strain CKA2, hits give low values 0.989 | S. cerevisiae deletion strains, locus YOR069W, strain VPS5, hits give low values 0.98 | S. cerevisiae deletion strains, locus YOR136W, strain idh2, hits give low values 0.965 | S. cerevisiae deletion strains, locus YOR144C, strain elg1, hits give low values 0.949 | S. cerevisiae deletion strains, locus YOR184W, strain ser1, hits give low values 0.925 | S. cerevisiae deletion strains, locus YOR316C, strain cot1, hits give low values 0.964 | S. cerevisiae deletion strains, locus YPL055C, strain LGE1, hits give low values 1 | S. cerevisiae deletion strains, locus YPL241C, strain CIN2, hits give low values 0.977 | S. cerevisiae deletion strains, locus YPR119W, strain clb2, hits give low values 0.935 | S. cerevisiae deletion strains, locus YPR141C, strain kar3, hits give low values 0.954 | S. cerevisiae deletion strains, locus YPR163C, strain tif3, hits give low values 0.952 | S. cerevisiae deletion strains, locus YPR167C, strain met16, hits give low values 1.01 | S. cerevisiae deletion strains, strain wtn01, hits give low values 0.95 | S. cerevisiae strains, strain wild type, hits give low values 0.988
